We go through 22 compounds from ChEMBL document CHEMBL5606460, “ASAP - DENV-2 NS2B-NS3 protease fluorescence single point” (2024).

Out of some 2,000 compounds screened, about 110 (5.5%) showed an effect of 50% or more. Many of the other results were omitted from the sample, so strong results are more common in it than they were.

In this experiment the target is Genome polyprotein (dengue virus type 2) (UniProt P29990).

As usually defined, the inhibition is the change of the read-out against control, counted positive when it falls. For `NCCC(=O)Nc1cccc2cccnc12`, the inhibition (Thailand/16681/1984, Concentration 49.95 uM, Number of replicates 2.0, Standard deviation 1.674842930068702 %) is -9.45% and the inhibition (Thailand/16681/1984, Concentration 99.9 uM, Number of replicates 2.0, Standard deviation 2.956474982493684 %) is -7.49%.
Turning to `Nc1nccc2cc(Br)ccc12`, the inhibition (Thailand/16681/1984, Concentration 49.95 uM, Number of replicates 2.0, Standard deviation 5.1898726049351325 %) is -2.94% and the inhibition (Thailand/16681/1984, Concentration 99.9 uM, Number of replicates 2.0, Standard deviation 6.552121336877266 %) is -2.95%.
`COc1ccc(Cl)c2sc(NC(=O)c3ccccc3NS(=O)(=O)c3ccc(Cl)cc3)nc12`: the inhibition (Thailand/16681/1984, Concentration 198.0 uM, Number of replicates 2.0, Standard deviation 9.166560145189157 %) worked out at 8.28%.
For the compound `CC(C)Nc1nc2ccc(C(=O)Nc3nnc4cccnn34)cc2[nH]1`, the inhibition runs as follows: (Thailand/16681/1984, Concentration 49.5 uM, Number of replicates 2.0, Standard deviation 0.47864102228875616 %) -2.54%; (Thailand/16681/1984, Concentration 99.01 uM, Number of replicates 2.0, Standard deviation 0.9476878624230379 %) -0.35%; (Thailand/16681/1984, Concentration 198.0 uM, Number of replicates 2.0, Standard deviation 0.5058242222917364 %) 4.68%.
As to `Cc1cc(CO)c2cccc(Cc3ccccc3NC(=O)CCC3CCNCC3)c2n1`, the inhibition was -4.33% (Thailand/16681/1984, Concentration 49.95 uM, Number of replicates 2.0, Standard deviation 0.7055143046624119 %) and 6.21% (Thailand/16681/1984, Concentration 99.9 uM, Number of replicates 2.0, Standard deviation 1.236554143481246 %).
As for `Cc1cc(CO)c2cccc(NC(=O)CCC3CCNCC3)c2n1`, the inhibition was found to be 99.7% (Thailand/16681/1984, Concentration 49.95 uM, Number of replicates 2.0, Standard deviation 0.01891415691253689 %) and 99.6% (Thailand/16681/1984, Concentration 99.9 uM, Number of replicates 2.0, Standard deviation 0.03175377284289565 %).
Regarding `Cc1cc(CO)c2cccc(NCC3CCNCC3)c2n1`, the inhibition reads like this: (Thailand/16681/1984, Concentration 49.95 uM, Number of replicates 2.0, Standard deviation 0.8313641199663653 %) -6.22%; (Thailand/16681/1984, Concentration 99.9 uM, Number of replicates 2.0, Standard deviation 1.3048073716258033 %) 0.772%.
`Cc1cc(CO)c2cccc(NC(=O)C[C@H]3CCCN3)c2n1`: the inhibition runs as follows: (Thailand/16681/1984, Concentration 49.95 uM, Number of replicates 2.0, Standard deviation 1.87682580099837 %) 7.72%; (Thailand/16681/1984, Concentration 99.9 uM, Number of replicates 2.0, Standard deviation 2.520000533440925 %) 13.9%.
Consider `Cc1cc(CO)c2cccc(Cc3cccc(NC(=O)Cc4c(C)c5c(=O)[nH]n(C)c5[nH]c4=O)c3)c2n1`, for which the inhibition (Thailand/16681/1984, Concentration 49.95 uM, Number of replicates 2.0, Standard deviation 0.9721935995806666 %) worked out at 38.4% and the inhibition (Thailand/16681/1984, Concentration 99.9 uM, Number of replicates 2.0, Standard deviation 1.6660426680996274 %) was found to be 65.6%.
Regarding `Cc1cc(CO)c2cccc(NC(=O)CC3CNC3)c2n1`, the inhibition reads like this: (Thailand/16681/1984, Concentration 49.95 uM, Number of replicates 2.0, Standard deviation 1.3762045228616064 %) 7.76%; (Thailand/16681/1984, Concentration 99.9 uM, Number of replicates 2.0, Standard deviation 1.6376626661863318 %) 14.8%.
Turning to `Cc1cc(CO)c2cccc(Cc3ccccc3NC(=O)Cc3c(C)c4c(=O)[nH]n(C)c4[nH]c3=O)c2n1`, the inhibition by setting is: (Thailand/16681/1984, Concentration 49.95 uM, Number of replicates 2.0, Standard deviation 2.5458058686723866 %) 22.5%; (Thailand/16681/1984, Concentration 99.9 uM, Number of replicates 2.0, Standard deviation 1.6741240734205003 %) 45.5%.
For the compound `Cc1cc(CO)c2cccc(Cc3cccc(NC(=O)CCC4CCNCC4)c3)c2n1`, the inhibition runs as follows: (Thailand/16681/1984, Concentration 49.95 uM, Number of replicates 2.0, Standard deviation 1.9905342893580933 %) 36.1%; (Thailand/16681/1984, Concentration 99.9 uM, Number of replicates 2.0, Standard deviation 0.13016565259146895 %) 90.2%.
For `Cc1cc(CO)c2cccc(NC(=O)CC3CCNCC3)c2n1`, the inhibition is, setting by setting: (Thailand/16681/1984, Concentration 49.95 uM, Number of replicates 2.0, Standard deviation 2.142909982415651 %) 8.3%; (Thailand/16681/1984, Concentration 99.9 uM, Number of replicates 2.0, Standard deviation 0.2007188026491294 %) 53.9%.
With `Cc1cc(CO)c2cccc(Cc3cccc(NC(=O)C[C@H]4CCCN4)c3)c2n1`, the inhibition is, setting by setting: (Thailand/16681/1984, Concentration 49.95 uM, Number of replicates 2.0, Standard deviation 0.1263380443971036 %) -4.58%; (Thailand/16681/1984, Concentration 99.9 uM, Number of replicates 2.0, Standard deviation 0.8674748654209231 %) -4.17%.
On to `Cc1cc(CO)c2cccc(Cc3cccc(NC(=O)CNC4CC4)c3)c2n1`, for which the inhibition amounted to 0.182% (Thailand/16681/1984, Concentration 49.95 uM, Number of replicates 2.0, Standard deviation 1.5245757174015988 %) and 7.46% (Thailand/16681/1984, Concentration 99.9 uM, Number of replicates 2.0, Standard deviation 1.8285218036822166 %).
Regarding `Cc1cc(CO)c2cccc(NC(=O)Cc3c(C)c4c(=O)[nH]n(C)c4[nH]c3=O)c2n1`, the inhibition is 17.7% (Thailand/16681/1984, Concentration 49.95 uM, Number of replicates 2.0, Standard deviation 1.6565788461475972 %) and 32.2% (Thailand/16681/1984, Concentration 99.9 uM, Number of replicates 2.0, Standard deviation 1.9416844060600267 %).
Turning to `Cc1cc(N)c2cccc(Br)c2n1`, the inhibition is, setting by setting: (Thailand/16681/1984, Concentration 49.95 uM, Number of replicates 2.0, Standard deviation 5.849609152234285 %) -8.02%; (Thailand/16681/1984, Concentration 99.9 uM, Number of replicates 2.0, Standard deviation 5.75747614138947 %) -7.97%.
For the compound `Cc1cc(CO)c2cccc(Cc3ccccc3NC(=O)Cc3c[nH]c4ccccc34)c2n1`, the inhibition was 5.6% (Thailand/16681/1984, Concentration 49.95 uM, Number of replicates 2.0, Standard deviation 1.1797806526631314 %) and 13.1% (Thailand/16681/1984, Concentration 99.9 uM, Number of replicates 2.0, Standard deviation 0.9471475819719768 %).
Take `CNC(=O)c1cc(Cl)ccc1NS(=O)(=O)c1cc(Cl)cc(C(=O)NC)c1OC`: the inhibition (Thailand/16681/1984, Concentration 49.5 uM, Number of replicates 2.0, Standard deviation 3.5107220562143744 %) is -1.24%; the inhibition (Thailand/16681/1984, Concentration 99.01 uM, Number of replicates 2.0, Standard deviation 4.644293157051252 %) was 1.93%; the inhibition (Thailand/16681/1984, Concentration 198.0 uM, Number of replicates 2.0, Standard deviation 3.3165321375743706 %) amounted to 8.2%.
For the compound `O=Cc1ccc(N2CCC(C(=O)Nc3ccc(F)cc3C(F)(F)F)CC2)cc1`, the inhibition (Thailand/16681/1984, Concentration 25.0 uM, Number of replicates 1.0) was 12.5%.
For the compound `O=C(O)c1cnn(C2CCN(C(=O)c3ccnc4[nH]cnc34)CC2)c1`, the inhibition by setting is: (Thailand/16681/1984, Concentration 49.5 uM, Number of replicates 2.0, Standard deviation 1.214191700010942 %) -2.48%; (Thailand/16681/1984, Concentration 99.01 uM, Number of replicates 2.0, Standard deviation 1.7130868961137902 %) -2.88%; (Thailand/16681/1984, Concentration 198.0 uM, Number of replicates 2.0, Standard deviation 1.3863533153956358 %) -2.86%.
With `COc1ccccc1OCCn1cc(C2CCNCC2)c(C)n1`, the inhibition is, setting by setting: (Thailand/16681/1984, Concentration 49.5 uM, Number of replicates 2.0, Standard deviation 0.4008605306484476 %) -1.35%; (Thailand/16681/1984, Concentration 99.01 uM, Number of replicates 2.0, Standard deviation 0.8515456477601485 %) 0.612%; (Thailand/16681/1984, Concentration 198.0 uM, Number of replicates 2.0, Standard deviation 0.3007587308619815 %) 2.21%.
